KinaseGlo FLuc = counter-screen: inhibitors of Kinase-Glo firefly luciferase; Potency, µM (top dose mostly 38.3 µM), for inactives: at the top dose activity change, negative = inhibition, usual class: inhibitors; 0.28% of 200,000 active; Kinase-Glo luciferase, ATP luminescence, 8 min; note: nearly all actives have a fitted effect of over 60% in size
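Kinase-Glo luciferase light output from ATP and luciferin was measured with 10 uM ATP, within the enzyme's linear range. Buffer: 50 mM imidazole pH 7.2, 50 mM KCl, 7 mM MgCl2, 0.01% Tween 20, 0.05% BSA; luminescence read after 8 min at ambient temperature.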
VP16 counter = Gal4-VP16 reporter inhibition counter-screen; Drosophila S2 Gal4-VP16 UAS-luciferase, luminescence, 20 h; Potency, µM (doses to about 53.6 µM), without a hit: top-dose activity, negative = inhibition, usual class: inhibitors; 3.5% of 310,000 active; AID 2546;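 note: Gal4-VP16 expression switched on by copper sulfate through the metallothionein promoter; nearly all actives have a fitted effect of over 50% in size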
RORgamma inh = inhibitors of mouse ROR gamma transcriptional activity; P51450; 5.4% of 310,000 active; Drosophila S2 Gal4-RORgamma UAS-luciferase reporter, 20 h; Potency, µM (highest dose often 53.6 µM), for the others: top-dose activity change, negative = inhibition, actives largely listed as inhibitors; note: nearly all actives have a fitted effect of over 60% in size
Target sequence (P51450 whole entry, looked up, the tested form may be a part): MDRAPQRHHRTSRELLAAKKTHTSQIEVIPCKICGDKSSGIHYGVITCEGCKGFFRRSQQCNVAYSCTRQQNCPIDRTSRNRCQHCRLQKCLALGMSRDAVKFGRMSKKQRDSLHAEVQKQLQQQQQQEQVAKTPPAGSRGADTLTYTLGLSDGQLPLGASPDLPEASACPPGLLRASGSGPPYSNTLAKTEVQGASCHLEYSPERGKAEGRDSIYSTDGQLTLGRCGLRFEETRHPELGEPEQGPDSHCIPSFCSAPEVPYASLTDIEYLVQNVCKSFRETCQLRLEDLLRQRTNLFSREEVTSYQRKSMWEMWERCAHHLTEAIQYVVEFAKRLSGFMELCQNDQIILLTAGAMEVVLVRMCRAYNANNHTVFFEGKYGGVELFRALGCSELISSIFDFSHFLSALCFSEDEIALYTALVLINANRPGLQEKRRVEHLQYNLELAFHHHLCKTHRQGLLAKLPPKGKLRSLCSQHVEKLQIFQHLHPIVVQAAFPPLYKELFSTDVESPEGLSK
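In this cell-based reporter format, copper sulfate (700 uM final) drives Gal4–ROR gamma fusion expression from a metallothionein promoter in Drosophila Schneider cells; compounds preincubated 1 hr, reporter read after 20 hr at ambient temperature.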
The depositor's hits bear a star; [ ] = another dose, or the depositor's remark. In the library only some 6.2% were active in any assay of this set; here they are far more common. Calls come from the whole dose curve; as a rule, active = well fitted curve in the direction sought with a large enough effect; inconclusive = small, poorly fitted or top-dose-only effect, or another doubt; inactive = no such curve, though single readings can be large; an effect the other way counts as inactive or inconclusive. % is set by controls: 0 for no effect and ±100 for the full control effect; potency is the fitted concentration of half-maximal effect.

CN1/C(=C\C=C(C#N)C#N)C(C)(C)c2ccccc21 was read as KinaseGlo FLuc -0.7%, VP16 counter 2.5% and RORgamma inh -0.6%.
Screening CC(=O)c1c(C)[nH]c(C(=O)N2c3ccccc3CC2C)c1C (stereo not given) returned KinaseGlo FLuc 0.8%, VP16 counter 1.8% and RORgamma inh 0.8%.
`Cc1cccc(N2C(=O)c3ccc(C(=O)Nc4c[nH]c(=O)[nH]c4=O)cc3C2=O)c1` gave VP16 counter -0.5% and RORgamma inh 4.7%.
CCn1c(NCc2cc(OC)ccc2OC)nc2ccccc21 was read as KinaseGlo FLuc -0.7%, VP16 counter 24.0% and RORgamma inh -26.0%.
Screening Cc1cccc(NC(=S)NNC(=O)c2csc(C)c2)c1 returned KinaseGlo FLuc -1.9%, VP16 counter inconclusive and RORgamma inh 5.01µM*.
Screening O=C(N/N=C/c1ccc([N+](=O)[O-])s1)c1cccc(Br)c1 returned KinaseGlo FLuc -2.9%, VP16 counter 1.26µM* and RORgamma inh 1.12µM*.
C/C(=N\NC(=O)c1ccc2c(c1)OCO2)c1ccc2c(c1)OCO2 was read as KinaseGlo FLuc -2.8%, VP16 counter -20.0% and RORgamma inh 4.9%.
NNC(=S)Nc1ccc(C(F)(F)F)cc1Cl was read as VP16 counter inconclusive and RORgamma inh 11.2µM*.
`O=C(Nc1ccccc1N1CCN(C(=O)c2ccccc2)CC1)c1ccc(Cl)cc1` gave KinaseGlo FLuc 3.3%, VP16 counter -11.1% and RORgamma inh 33.4%.
O=C(CCCn1c(=O)[nH]c2ccccc2c1=O)N1CCN(c2ccccn2)CC1 was read as KinaseGlo FLuc 1.0%, VP16 counter -9.5% and RORgamma inh -23.4%.
Screening Clc1ccc(-c2cn3ccccc3n2)cc1 returned VP16 counter -29.4% and RORgamma inh inconclusive.
For CCC(=O)NNc1ncnc2c1cnn2-c1ccccc1 the results were KinaseGlo FLuc -1.8%, VP16 counter -2.3% and RORgamma inh -26.0%.
`O=C(CSC1CCCCC1)Nc1nccs1` gave KinaseGlo FLuc 10.1%, VP16 counter 7.8% and RORgamma inh -26.6%.
Screening Cc1nnnn1/C(=C\c1ccccc1)C(=O)OCC(=O)N(C)C1CCS(=O)(=O)C1 (stereo not given) returned KinaseGlo FLuc -1.9%, VP16 counter 0.1% and RORgamma inh 11.2µM*.
Fc1cccc(CCN2C(=S)NC[C@@H]2Cc2ccccc2)c1 was read as VP16 counter 7.08µM* and RORgamma inh 2.24µM*.
CCOc1ccc(CNC(=O)Nc2ccccc2)cc1 was read as VP16 counter 27.4% and RORgamma inh 6.8%.
For CCCCN1CSC(=S)N(Cc2ccccc2)C1 the results were KinaseGlo FLuc -0.4%[7.66 µM].
`Cc1cccc(CSc2nnc(CCNC(=O)OC(C)(C)C)o2)c1` gave VP16 counter 22.1% and RORgamma inh 39.1%.
For CCNC(=S)Nc1cccc(F)c1C the results were KinaseGlo FLuc 2.3%, VP16 counter -23.8% and RORgamma inh 12.6µM*.
Screening O=C(NCC1COCCO1)c1cc(COc2ccc(F)cc2F)on1 (stereo not given) returned VP16 counter inconclusive and RORgamma inh 13.7%.
Screening COc1ccc(N2CCN(C(=O)CCCn3c(=S)[nH]c4cc5c(cc4c3=O)OCO5)CC2)cc1 returned KinaseGlo FLuc 2.0%, VP16 counter inconclusive and RORgamma inh 7.08µM*.
Screening CCOC(=O)c1c(C)[nH]c(N=Nc2cccc(OC)c2)c1C returned KinaseGlo FLuc -0.7%, VP16 counter -16.2% and RORgamma inh 3.98µM*.
Cc1nnsc1C(=O)NNC(=O)c1cccc2ccccc12 was read as VP16 counter -2.2% and RORgamma inh -31.6%.
`COc1ccc(NC(=O)C23CC4CC(C2)CC(n2cnc(Br)n2)(C4)C3)c(OC)c1` gave KinaseGlo FLuc -2.6%, VP16 counter -41.1% and RORgamma inh 5.62µM*.
`Nc1c(N(CCC2=CCCCC2)C(=O)C2CC2)c(=O)[nH]c(=O)n1Cc1ccccc1` gave VP16 counter -3.1% and RORgamma inh -0.7%.
For CC(C)CN1CN(Cc2ccccc2)CNC1=S the results were KinaseGlo FLuc 1.6%, VP16 counter 5.62µM* and RORgamma inh 3.98µM*.
For COc1cccc(C2=NN(C(=O)c3cccs3)C(O)(C(F)(F)F)C2)c1 (stereo not given) the results were KinaseGlo FLuc 0.2%, VP16 counter 3.4%[10 µM] and RORgamma inh 27.3%.
Screening O=C(Cc1ccccc1)NNC(=S)Nc1ccc(Cl)cc1 returned KinaseGlo FLuc -4.7%, VP16 counter inconclusive and RORgamma inh inconclusive.
For COc1ccc([C@]23Cc4cc(C#N)ccc4C(O2)c2c(cc(C)n(-c4ccccc4)c2=O)O3)cc1 the results were VP16 counter -0.3%[10 µM] and RORgamma inh -1.0%[10 µM].
CN1/C(=C/C(=S)NC(=O)C2(C)CC2(Cl)Cl)C(C)(C)c2ccccc21 (stereo not given) was read as KinaseGlo FLuc 1.6%, VP16 counter inconclusive and RORgamma inh 4.47µM*.
`CN(C)CCNC(=O)c1ccc(Sc2ccc(Br)cc2)c([N+](=O)[O-])c1` gave KinaseGlo FLuc -2.0%, VP16 counter -21.0% and RORgamma inh -30.7%.
Brc1ccccc1-c1nc(-c2ccccc2)no1 was read as KinaseGlo FLuc -25.2% and RORgamma inh -11.8%[0.365 µM].
For COc1ccccc1/C=C1/SC(=S)N(C(C)C(=O)NC2C=CS(=O)(=O)C2)C1=O (stereo not given) the results were VP16 counter -0.9% and RORgamma inh 6.9%.
`Cc1cccc(C(=O)Nc2ccc3c(c2)ncn3C)c1` gave VP16 counter -9.0% and RORgamma inh -6.3%.
Cc1ccc(C2=NNC(c3cccc(F)c3)S2)cc1 (stereo not given) was read as KinaseGlo FLuc -22.7%, VP16 counter 7.08µM* and RORgamma inh 6.31µM*.
For CCCn1nnc(NC(=O)C(C)C)n1 the results were VP16 counter -1.9% and RORgamma inh 12.2%.
Cn1c2ccccc2c2n[nH]c(=S)nc21 was read as VP16 counter inconclusive and RORgamma inh -1.5%[1.91 µM].
For Cc1c(NC(=S)NC(=O)c2cc3ccccc3o2)c(=O)n(-c2ccccc2)n1C the results were KinaseGlo FLuc -0.5%, VP16 counter 4.3% and RORgamma inh -12.6%.
Cc1nnsc1C(=O)NC1CCCc2c1cnn2-c1cc(F)cc(F)c1 (stereo not given) was read as VP16 counter 0.0% and RORgamma inh 15.6%.
For Cc1cc(C)cc(OCC(O)Cn2nc(C)cc2C)c1 (stereo not given) the results were VP16 counter -0.5% and RORgamma inh 0.2%.
`O=[N+]([O-])c1cc(Cl)cc(/C=N\Nc2ccccn2)c1O` gave KinaseGlo FLuc -12.4%, VP16 counter 1.12µM* and RORgamma inh 0.562µM*.
For Cc1nc(SCC(C)C)[nH]c(=O)c1Cc1ccccc1 the results were KinaseGlo FLuc -7.0%, VP16 counter -1.4% and RORgamma inh -6.9%.
Screening CC(C)(Oc1ccc([C@@H]2CC2(Cl)Cl)cc1)C(=O)O returned KinaseGlo FLuc 2.2%[17.1 µM], VP16 counter 5.1%[17 µM] and RORgamma inh 1.6%[16.9 µM].
For COc1ccc(CCCc2n[nH]c(=S)o2)cc1C the results were KinaseGlo FLuc 10.0%, VP16 counter -2.2%[10 µM] and RORgamma inh 10µM*.
